# Data from PubChem BioAssay AID485314 (National Center for Advancing Translational Sciences (NCATS), 2010).
# Screen size: about 340,000 compounds; about 4,500 (1.3%) were called active. Another 5% or so got no clear call; they are omitted. Only a selection was taken, and actives are over-represented in it overall. Unmarked numbers belong to inactive results. Calls come from the whole dose curve; as a rule, active = well fitted inhibition curve with a large enough effect; inconclusive = small, poorly fitted or top-dose-only effect, or another doubt; inactive = no such curve, though single readings can be large or run the other way.
# Target: DNA polymerase beta (Homo sapiens) (UniProt P06746)
# Assay: qHTS Assay for Inhibitors of DNA Polymerase Beta
# Conditions: Pol beta primer extension/strand displacement, fluorescence kinetic; series mostly up to 114 µM; activity change, negative = inhibition: at the top concentration
# Outline: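 Values derive from four-parameter Hill fits of normalized kinetic data: reads at 0 and 10 min following addition of 50 nM substrate to 10 nM Pol beta preincubated 15 min with compound.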
# % is set by controls: 0 for no effect and ±100 for the full control effect; potency is the fitted concentration of half-maximal effect.
SMILES,"activity change, negative = inhibition [%]",Potency
CN(C)[C@@H]1C(=O)C(C(N)=O)=C(O)[C@@]2(O)C(=O)C3=C(O)c4c(O)ccc(Cl)c4[C@@H](O)[C@H]3C[C@@H]12,,8.91 µM (active)
Cc1cccc(C)c1Nc1nnc(SCC(=O)Nc2sccc2C#N)s1,-26.1,
Oc1c(Cl)cc(Cl)c(Cl)c1Cc1c(O)c(Cl)cc(Cl)c1Cl,,28.2 µM (active)
CC(C)Nc1nnc(SCC(=O)c2c[nH]c3ccccc23)s1,1.26,
CC1CN(C(=O)N2CCC(C(=O)NCc3cccs3)CC2)c2ccccc2O1 (configuration not stated),-7.1,
Cc1csc2nc(COC(=O)c3ccccc3NC(=O)c3ccccc3Cl)cc(=O)n12,-1.41,
COc1cccc(NC(=O)c2ccc3nc(CCc4ccccc4)oc3c2)c1,-29.7,
C/C(=N\Nc1ccc(S(N)(=O)=O)cc1[N+](=O)[O-])c1cccs1,,11.2 µM (active)
Cc1cccc(NC(=O)NC2(C)CCS(=O)(=O)C2)c1 (configuration not stated),22.6,
COCC(=O)N1CCCC(C(=O)c2ccc(C(F)(F)F)cc2)C1 (configuration not stated),23.9,
COc1ccc(/C=N\NC(=O)c2sc(N)nc2C)cc1OC,,17.8 µM (active)
CCCc1nc2sc3c(c2c(=O)n1NC(=O)CCCl)CCCC3,-2.23,
N#Cc1ccsc1NC(=O)CN1CCCCC1,15.9,
N#Cc1c(-c2ccccc2)cc(-c2ccccc2)nc1SCC(=O)O,28.5,
CCc1ccc(NC(=O)Cn2nnc(C(=O)NCc3ccc(OC)cc3)c2N)cc1,31.3,
O=C(Cc1c(F)cccc1Cl)Nc1ccc(-n2cnnn2)cc1,0.175,
COc1ccc(/C=N/NC(=O)c2ccc3c(c2)OCCO3)c(OC)c1,-7.82,
Cc1cc(/C=C2\SC(=O)N(C)C2=O)c(C)n1-c1cccc(C(=O)O)c1,,28.2 µM (active)
CCc1nnc(NC(=O)C2CCCN2S(=O)(=O)c2ccccc2)s1 (configuration not stated),-1.63,
COc1ccccc1C(=O)OCc1cc(=O)n2nc(-c3cccs3)sc2n1,,17.8 µM (active)
CCc1cc2c(-c3ccccc3)cc(=O)oc2c2c1OCN(Cc1ccc(C)cc1)C2,-8.79,
CSc1ccccc1NC(=O)CCS(=O)(=O)c1nc(-c2cccs2)cc(C(F)(F)F)n1,-1.2,
COc1ccc(-n2c(SCC(=O)Nc3ccc(Cl)c(C)c3)nc3n[nH]c(C)c3c2=N)cc1,-7.34,
CCOC(=O)c1ccc(N2C(=O)c3n[nH]c(-c4ccco4)c3C2c2ccc(O)cc2)cc1 (configuration not stated),22.2,
COc1ccc(C(=O)/C=C/c2ccc(-c3ccccc3)cc2)cc1CSCC(=O)O,14.7,
CCOc1ccc(Nc2ncnc3scc(-c4ccc(OC)cc4)c23)cc1,3.28,
Cc1ccccc1-c1nc2scc(CCNC(=O)C(=O)Nc3ccc(F)cc3F)n2n1,-10.8,
